Compounds with a hit are over-represented: about 8% of the library has one in this group of screens.
Lassa entry inh – qHTS for Inhibitors of binding or entry into cells for Lassa Virus; Lassa virus pseudotype entry inhibition, cell reporter; Potency, µM (top dose mostly 37.9 µM), for inactives: at the top dose activity change, negative = inhibition, most hits filed as inhibitors; 300,000 tested, 1.2% active; calls by dose curve; tested in HEK293 cells; note: potency is the fitted concentration of half-maximal effect; % is set by controls: 0 for no effect and ±100 for the full control effect; nearly all actives have a fitted effect of over 50% in size
FMDV inh – High Throughput Screening for Foot and Mouth Disease Virus Antivirals; FMDV antiviral cell-based qHTS; Potency, µM (doses to about 57.9 µM), inactives show at the highest dose activity change, negative = inhibition, actives largely listed as inhibitors; 410,000 tested, 1.2% active; calls by dose curve; tested in HEK293T cells; note: read-out not given here; potency is the fitted concentration of half-maximal effect; % is set by controls: 0 for no effect and ±100 for the full control effect; nearly all actives have a fitted effect of over 45% in size
SARS PLP yeast – qHTS of Yeast-based Assay for SARS-CoV PLP; Potency, µM (top dose mostly 32.9 µM), for the others: at the highest dose activity, positive = growth rescue, hits mostly activators; AID 485353, 2010; 330,000 tested, 0.19% active; S. cerevisiae expressing SARS-CoV PLpro, growth rescue; calls by dose curve; note: potency is the fitted concentration of half-maximal effect; 0% is about no effect; nearly all actives have a fitted effect of over 55% in size
MARV entry inh – qHTS for inhibitors of binding or entry into cells for Marburg Virus; Marburg virus pseudotyped entry inhibition, cell reporter; Potency, µM (doses to about 37.8 µM), for inactives: at the top dose activity change, negative = inhibition, most hits filed as inhibitors; 300,000 tested, 1.8% active; AID 540276, 2011; calls by dose curve; tested in HEK293 cells; note: potency is the fitted concentration of half-maximal effect; % is set by controls: 0 for no effect and ±100 for the full control effect
HCMV inh – qHTS Assay for inhibitors of the human cytomegalovirus (HCMV). HFF cells, HCMV-luciferase reporter, 72 h; active compounds read low. activity change, negative = inhibition, % at 57.5 µM. 410,000 tested, 4.5% active; in the data active = activity change below about -60%; inconclusive = no clear call, values can overlap the other calls; inactive = above about -39%; note: % is set by controls: 0 for no effect and ±100 for the full control effect
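Compounds were evaluated in HFFs infected with an HCMV luciferase reporter virus (MOI 1 PFU/cell). Luciferase in lysates collected 72 h post infection served as the replication measure.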
HCV inh – qHTS Assay for Inhibitors of Hepatitis C Virus (HCV); Huh7.5.1 HCVcc-Cre infection, luciferase reporter, 44 h; 340,000 tested, 3.4% active; Potency, µM (series often up to 41.8 µM), for inactives: at the highest dose activity change, negative = inhibition, hits mostly inhibitors; active = well fitted inhibition curve with a large enough effect; inconclusive = small, poorly fitted or top-dose-only effect, or another doubt; inactive = no such curve, though single readings can be large or run the other way; note: potency is the fitted concentration of half-maximal effect; % is set by controls: 0 for no effect and ±100 for the full control effect
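Antiviral activity was scored by luciferase reporter output from cells infected with HCVcc-Cre (~0.5 moi) in presence of compound, 44 h infection period, cells seeded 1,000/well 4 h prior.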
* marks the source's active call; other numbers are inactive results; u = inconclusive; x = not tested or not shown; [ ] = remark or other dose.

SMILES	Lassa entry inh	FMDV inh	SARS PLP yeast	MARV entry inh	HCMV inh	HCV inh
Cc1ccc(-c2ccc(=O)n(CC(=O)Nc3ccc(C(C)C)cc3)n2)cc1	15.6%[46.1 µM]	-24.8%	x	6.2%[46.1 µM]	27.5	x
Cc1ccc(S(=O)(=O)N2CCN(CC(=O)N/N=C\c3ccc(Cl)c([N+](=O)[O-])c3)CC2)cc1	-37.3%	-11.2%	u	u	u	4.47µM*
Cc1ccc(OCC(=O)OC2=C(C(=O)c3ccccc3)N(C)S(=O)(=O)c3ccccc32)cc1	4.4%[46.1 µM]	-4.8%	x	-8.7%[46.1 µM]	-24.4	x
COc1ccc(N2CCN(Cc3cc(=O)oc4cc(-c5ccccc5)c(O)cc34)CC2)cc1	-25.4%	0.0%	0.3%	u	-79.9*	-10.4%
Cc1ccc(C(=O)Nc2cccc(-c3nc(CNC(=O)C4(C)CC4)c(C)o3)c2)s1	x	27.6%	x	x	x	x
CCOC(=O)c1ccc(NC(=S)N(CCCN2CCCC2)Cc2ccco2)cc1	0.4%	8.0%	-2.4%	u	-31.6	10µM*
CN(C)S(=O)(=O)c1cccc(C(=O)NCCc2ccccc2)c1	u	u	4.0%	u	23.2	-12.2%
CN1CCN(C(=O)C2CCC(CNS(=O)(=O)c3cccc4cccnc34)CC2)CC1 (centres undefined)	x	-21.3%	4.6%	3.1%	19.8	-5.3%
O=C(Cc1ccccc1)NNC(=O)Nc1cccc(Cl)c1	-17.9%	38.9%	1.2%	-10.1%	-38.8	16.8%
C/C(=N\NC(=S)Nc1c(C)cccc1C)c1ccc(OC(F)F)cc1	u	-8.9%	12.6%	u	-85.5*	u
CCCCN(CCCNC(=O)c1c(C)cc(=O)oc1C)c1ccccc1	-0.5%	-1.0%	0.9%	-3.6%	24.4	3.98µM*
COc1cccc2c1C1(CCCCC1)CC2NC(=O)C(F)(F)F (centres undefined)	x	x	x	-14.5%[14.2 µM]	x	x
COc1ccc(CCNC(=O)c2cccc(S(=O)(=O)N3CCCCC3)c2)cc1	-21.6%[46.1 µM]	-18.2%	-0.2%	-25.1%[46.1 µM]	-65.7*	u
O=C(CCS(=O)(=O)c1nc(-c2cccs2)cc(C(F)(F)F)n1)Nc1cccc(O)c1	-24.0%[46.1 µM]	22.4µM*	x	u	-99.4*	x
Cc1cccc(C(=O)Nc2nnc(S(=O)(=O)N3c4ccccc4CC3C)s2)c1 (centres undefined)	-3.4%[46.1 µM]	-22.1%	x	x	-2.2	x
CCOC(=O)c1c(NC(NC(=O)CF)C(Cl)(Cl)Cl)sc2c1CCCC2 (centres undefined)	u	-17.4%	-111.9%	u	-11.5	u
CCc1cccc(NC(=O)COC(=O)c2cc([N+](=O)[O-])ccc2N2CCOCC2)c1	u	u	2.2%	u	-4.1	10µM*
COc1cc(NC(=O)CCS(=O)(=O)c2nc(-c3cccs3)cc(C(F)(F)F)n2)cc(OC)c1OC	u	25.1µM*	-4.6%	u	-98.4*	x
Cn1c(C=O)c(-c2ccc3c(c2)OCCO3)c2ccccc21	x	-20.0%	0.2%	x	u	15.8µM*
COc1ccc(O[C@H]2C=C[C@@H](c3ccccc3)O[C@H]2CON=C2c3cc(OC)ccc3O[C@H](c3cccc(OC)c3)[C@H]2O)cc1	-31.2%[14.3 µM]	x	x	u	x	x
CC1CCCCN1CCCNC(=O)c1ccc2c(c1)NC(=O)CN2C (centres undefined)	x	-6.4%	x	x	4.6	x
COc1ccc2oc(=O)cc(CN3CCN(Cc4ccc(OC)c(OC)c4OC)CC3)c2c1	x	-5.0%	0.8%	x	-25.7	3.55µM*
COc1cc(C=C2NC(=O)NC2=O)ccc1O	x	-1.2%	x	x	-31.2	x
CC(C)CN(CC(C)C)c1nc(-c2ccc(Cl)cc2)nc2ccccc12	12.0%[46.1 µM]	-21.1%	x	7.6%[46.1 µM]	21.1	x
CCN(CC)c1nc(-c2ccc(C(C)(C)C)cc2)nc2ccccc12	12.6µM*	u	x	x	-14.6	x
SMILES	Lassa entry inh	FMDV inh	SARS PLP yeast	MARV entry inh	HCMV inh	HCV inh
Cc1cccc(NC(=O)CSc2cn(CC(=O)N3CCOCC3)c3ccccc23)c1C	15.8%[46.1 µM]	23.7%	x	x	-37.0	x
COc1cc(OC)c(N(C)S(=O)(=O)c2cccc(C(=O)NCc3cccs3)c2)cc1Cl	x	-17.7%	x	x	-17.8	x
Cc1cccc(OCC(=O)NCC(=O)N/N=C/c2cc(Br)cc(Br)c2O)c1	-12.5%	-2.3%	19.4%	u	-82.8*	u
O=C(NCCOc1ccc(Cl)cc1)c1cccc(S(=O)(=O)N2CCCC2)c1	x	u	-9.8%	x	-68.3*	15.8µM*
Cc1ccc2[nH]c(-c3cccc(F)c3)cc(=O)c2c1	-13.5%	38.2%	2.6%	u	-68.9*	u
O=C(CN1CCCCC1)Nc1ccc(C(F)(F)F)cc1Cl	9.2%	7.2%	0.7%	u	-70.4*	6.2%
CC(C)Sc1nc2c(c(=O)n(C)c(=O)n2C)n1Cc1ccc(Cl)cc1	-23.8%	u	-1.0%	-8.2%	-35.0	10µM*
COc1cc(CN(C(=O)COc2ccc(Cl)cc2)c2ccccn2)cc(OC)c1OC	21.9%[46.1 µM]	-8.9%	x	-12.9%[46.1 µM]	5.6	x
COC(=O)C1=C(c2ccc(OC(F)(F)F)cc2)C[C@@H]2CC[C@H]1N2C(=O)NCCc1ccccc1	x	0.0%	1.4%	x	u	u
Oc1ccc(-c2csc(-c3ccccc3)n2)cc1O	-36.9%	49.7%	-28.0%	-19.2%	42.8	4.47µM*
Cc1cccc(C2C3=C(Nc4[nH]n(-c5ccccc5)c(=O)c42)c2ccccc2C3=O)c1 (centres undefined)	5.3%	-20.0%	6.5%	4.7%	-88.1*	-7.1%
COc1ccc(-n2cc3ccc([N+](=O)[O-])cc3n2)cc1	u	-34.8%	-3.4%	u	-96.4*	u
O=C(CN1c2ccccc2Sc2ccccc21)NNC(=O)Nc1cccc(Cl)c1	u	17.4%	1.5%	u	-73.3*	-19.7%
O=C(Cc1ccccc1)Nc1nonc1NC(=O)c1ccccc1	u	17.5%	0.8%	12.6µM*	-11.4	-1.8%
COc1cc(OC)c(NC(=O)N2CCc3cc(OC)c(OC)cc3C2CC(=O)O)cc1Cl (centres undefined)	3.9%[46.1 µM]	-21.7%	x	x	-22.5	x
COc1cc(OC)cc(C(=O)Nc2ccc(S(=O)(=O)N3CCCCC3c3cccnc3)cc2)c1 (centres undefined)	u	u	x	x	-68.2*	x
COc1ccc(C(=O)/C=C/c2ccc(O)cc2)c(O)c1C/C=C(\C)CCC=C(C)C	x	u	2.7%	x	-105.4*	u
COc1ccccc1N1CCN(C(=O)c2cc3c(=O)n(C)c4ccccc4c3s2)CC1	10.0%[46.1 µM]	-6.9%	x	-26.5%[46.1 µM]	10.9	x
CCC1=NN(C(=O)c2cccc(Br)c2)C(O)(c2ccc(Br)cc2)C1 (centres undefined)	2.5%	0.0%	-84.3%	u	-71.4*	15.8µM*
c1ccc(Nc2ccc(NCCc3c[nH]c4ccccc34)cc2)cc1	x	x	x	x	25.2	x
